This is an account of results in PubChem BioAssay AID463173 (ICCB-Longwood Screening Facility, Harvard Medical School, 2010).

The campaign covered roughly 52,000 compounds. About 4,300 (8.3%) were called active. The list comes from a sample in which actives are over-represented; it also holds similar structures and randomly drawn compounds. A number with no mark means an inactive call. Cut-off read from the data, not from the text of the source: active = survival mostly below about 52% (no sharp cut-off); inactive = mostly above about 56%.

The assay concerns DeltatarO mutant. In words: growth inhibition of S. aureus wild type versus tarO mutant, primary screen, teichoic acid synthesis inhibitors, RN4220, OD600 (AID 463173). Particulars: OD600, 18 h, hits give low values, screened at 18.75 µg/mL (by protocol).
In the case of `CC(=O)Nc1ccc(S(=O)(=O)NC2=NCN(CCO)CN2)cc1`, the survival was 89%.

Take `Fc1ccc(Nc2nc(Nc3ccc(F)cc3)nc(N3CCOCC3)n2)cc1`: the survival is 87%.

On to `Cc1ccc2c(c1)cc1c(=O)n(CC(=O)N(C)c3ccccc3)nc(C)n12`, for which the survival is 129%.

Take `CC(NC(=O)c1ccccc1)c1nc2ccccc2n1Cc1ccc(Cl)cc1` (centres undefined): the survival was 83%.

For `COc1cccc(C(=O)Nc2ccc(-c3cc(C(F)(F)F)nn3-c3ccccc3)cc2)c1`, the survival was 46%.

As to `Cc1ccc(S(=O)(=O)c2nc(-c3cccs3)oc2N2CCC(C)CC2)cc1`, the survival was 8% (active).

Consider `COc1cccc(Nc2sc(C(=O)c3ccc(F)cc3)c(N)c2C(=O)NCc2ccc(C)cc2)c1`, for which the survival was 91%.

As for `Cc1ccccc1CNC(=O)Cn1nc(C)c2nn(-c3ccc(Cl)cc3)c(C)c2c1=O`, the survival is 37% (active).

Consider `CCOC(=O)c1cccc(-n2nnc3c(sc4nc(C)c(Br)c(C)c43)c2=O)c1`, for which the survival is 92%.

Consider `COc1cc(NS(=O)(=O)c2ccc(NC(=O)c3ccc(Cl)cc3Cl)cc2)nc(OC)n1`, for which the survival is 98%.

For the molecule `O=C(CCC1N=C2c3ccccc3N=C(SCc3ccc(Cl)cc3)N2C1=O)NCCc1ccccc1` (centres undefined), the survival is 90%.

Take `Cc1ccc(Nc2c(-c3ccc(N4CCOCC4)cc3)nc3ncccn23)cc1C`: the survival is 88%.

For the molecule `O=C(O)c1cccnc1SCc1cccc(Cl)c1`, the survival was 79%.

For the molecule `C=CCNC1CCS(=O)(=O)C1` (centres undefined), the survival was 98%.

As to `CC(=O)c1ccc(C(=O)N(Cc2cccnc2)c2nc3c(C)c(C)ccc3s2)cc1`, the survival was -1% (active).

With `Cc1cc(NC(=O)c2ccc(-c3ccc(Cl)cc3)o2)cc(-c2nc3ncccc3o2)c1O`, the survival was 88%.

With `Cn1c(=O)n(C)c2cc(N3CCOCC3)c(NS(=O)(=O)c3ccc(Cl)cc3)cc21`, the survival is 75%.

Turning to `COc1ccccc1OCC(=O)N1CCC(c2nc3ccccc3o2)CC1`, the survival is 0% (active).

Regarding `N#Cc1c(C(F)(F)F)cc(-c2cccs2)nc1SCc1ccc(F)cc1`, the survival was 125%.

`COC(=O)Cn1c(=NC(=O)c2ccc3c(c2)OCCO3)sc2ccccc21`: the survival was 97%.

Take `Cc1ccc2nc(-c3cccc(NC(=O)CSc4ccc(Cl)cc4)c3)oc2c1`: the survival is 56%.

On to `CCOC(=O)c1cnc2c(C)c(Cl)ccc2c1Nc1ccc(C)cc1C`, for which the survival is 142%.

As for `CCN(CC)CCNC(=O)Cn1nc(C)c2c(C)n(-c3ccccc3)nc2c1=O`, the survival was 70%.

On to `Cc1ccc(-c2nnn(CC(=O)N(CC(=O)NCC3CCCO3)C3CCN(Cc4ccccc4)CC3)n2)o1` (centres undefined), for which the survival was 83%.

As to `CCCCC1CCC(C(=O)N2CC(=O)Nc3ccc(C)cc3C2c2ccc(F)cc2)CC1` (centres undefined), the survival is 126%.

`Cc1cccc(C(=O)N2CCc3cc(CNC(=O)CSc4ccccc4)ccc32)c1`: the survival was 77%.

Take `CCCCOc1ccc(C2C(C(=O)Nc3ccccc3OC)=C(C)Nc3nnnn32)cc1OC` (centres undefined): the survival was 85%.

Take `COc1ccc(CCNC(=O)c2ccc3c(c2)N(Cc2ccc(F)cc2)C(=O)CS3)cc1OC`: the survival was 117%.

In the case of `O=C(Nc1ccccc1)C1CCN(S(=O)(=O)c2ccc3c(c2)CCCN3C(=O)C2CCC2)CC1`, the survival was 95%.

Regarding `COc1ccc(NC(=O)CC2C(=O)N(c3ccc(C)cc3)C(=O)N2Cc2ccc(C)cc2)cc1` (centres undefined), the survival is 68%.

Turning to `COc1ccc(N2CCN(CC(O)COc3ccc(C(C)C)c(C)c3)CC2)cc1` (centres undefined), the survival was 66%.

With `Cc1ccc(Cn2c(CO)cnc2SCC(=O)NCc2ccccc2Cl)cc1`, the survival is 73%.

Regarding `CCc1ccc(CNC(=O)c2ccc3nc(C(C)C)oc3c2)cc1`, the survival is 82%.

Regarding `CCOC(=O)c1cc2occc2n1CCc1ccccc1`, the survival is 101%.

Take `Cc1cc(C)cc(Oc2nc3c(c(=O)n(C)c(=O)n3C)n2Cc2ccc(F)cc2)c1`: the survival was 76%.

Consider `COCCn1c(SCC(=O)c2c(C)[nH]c3ccccc23)nc2cc(C(=O)NC(C)C)ccc2c1=O`, for which the survival was 68%.

In the case of `CCOc1ccc(Cn2c(=O)oc3ccccc32)cc1`, the survival was 117%.

As for `CCCN(CCC)CCCNC(=O)c1cn(CC)c2ccc(S(=O)(=O)N(C)C3CCCCC3)cc2c1=O`, the survival is 94%.

Consider `CCOC(=O)Cn1c(=O)n(C2CCCCC2)c2nc(-c3ccc(OCC)cc3)nc(C(N)=O)c21`, for which the survival is 86%.

Turning to `CCN(C(=O)CSc1nc2ccccc2nc1Cc1cccc(OC)c1)c1cccc(C)c1`, the survival was 0% (active).

`COc1ccc(CCNC(=O)NCc2noc3ccccc23)c(OC)c1`: the survival is 62%.

As to `CC1CN(C(=O)C(C)Sc2nc(-c3ccccc3)cc(C(F)(F)F)n2)CC(C)O1` (centres undefined), the survival was 78%.

For the molecule `COc1ccc(-c2cc(C(F)(F)F)nc(SCC(=O)NCc3ccc(OC)c(OC)c3)n2)cc1`, the survival is 60%.

With `Cc1cc(C)c(NC(=O)CCN2C(=O)c3ccccc3Sc3ncccc32)c(C)c1`, the survival is 106%.

On to `Clc1ccc(Nc2nc(-c3ccccc3)c3ccccc3n2)c(Cl)c1`, for which the survival was 72%.

Consider `O=C1CN(C(=O)Cc2ccc(F)cc2)C(c2ccccc2)c2cc(Cl)ccc2N1` (centres undefined), for which the survival was 127%.

On to `COC(=O)c1ccccc1NC(=O)CCCS(=O)(=O)c1nc(-c2ccccc2OC)cc(C(F)(F)F)n1`, for which the survival was 87%.

Regarding `COc1ccc(Nc2oc(/C=C/c3ccc(OC)c(OC)c3)nc2C#N)cc1`, the survival is 73%.

Regarding `CCOC(=O)c1cc(-c2ccccc2)n(CC(=O)NC(C)c2ccccc2)c1C` (centres undefined), the survival was 91%.

In the case of `O=C(CSc1nnnn1C1CCCC1)c1ccc2c(c1)OCCO2`, the survival was 70% (active).

Take `CCOc1ccc(CCNCc2c(C(=O)O)n(Cc3ccc(C)cc3)c3cc(OC)ccc23)cc1`: the survival was 58%.

In the case of `CCN(c1ccccc1C)S(=O)(=O)c1nnc(NC(=O)c2ccccc2C)s1`, the survival was 15% (active).

On to `CCSc1oc(-c2ccc(F)cc2)nc1S(=O)(=O)c1ccc(C)cc1`, for which the survival is 45%.

Take `COc1ccc(Cn2c(=O)[nH]c3cc(C(=O)N4CCN(c5cc(C)ccc5C)CC4)ccc3c2=O)cc1`: the survival is 73%.

Take `CCOc1ccc(NC(=O)Cn2cc(S(=O)(=O)N3CCN(c4ccccc4F)CC3)c3ccccc3c2=O)cc1`: the survival was 89%.

Turning to `CCOc1ccc(CCNC(=O)c2cccc(-n3c(C)nc4cccnc43)c2C)cc1`, the survival is 79%.

Consider `COC(=O)c1c(Oc2ccc(OC)cc2)nnc(-c2ccccc2)c1-c1ccccc1`, for which the survival was 101%.

In the case of `CCCNC(=O)c1ccc(-n2c(-c3ccccc3)cc3c2CCCCC3)cc1`, the survival was 103%.

Take `CCOCN(C(=O)Cn1c(CC(C)C)nc2ccccc21)c1c(C)cccc1CC`: the survival was -12% (active).

`C=CCNC(=O)CSc1ccc(C)cc1`: the survival was 82%.

Take `CCc1cc(C(=O)NCc2ccc(F)cc2)no1`: the survival was 53%.

On to `COc1cccc(-n2c(=O)c3sc4ccccc4c3n(CC(=O)Nc3ccccc3C)c2=O)c1`, for which the survival is 74%.

As for `N#Cc1nc(COc2ccccc2Cl)oc1NCCc1ccccc1`, the survival was 48%.

As for `Cn1c(=O)c(C(=O)NCCN2CCNCC2)c(O)c2ccccc21`, the survival is 68%.

Turning to `CCNC1CC(=O)N(c2ccc(C(=O)OCC)cc2)C1=O` (centres undefined), the survival was 112%.

Take `Cc1ccc(C(C(=O)NCc2ccccc2)N(C(=O)C2COc3ccccc3O2)c2cccc(O)c2)o1` (centres undefined): the survival was 45% (active).

Consider `CCCSCCCNC(=O)C1CCN(C(=O)c2cc3sccc3n2C)CC1`, for which the survival is 109%.

For the molecule `CSc1ccc(CCNC(=O)c2cc3cc4cc(C)ccc4nc3s2)cc1`, the survival was 144%.

Consider `COc1ccccc1C(=O)N1c2ccccc2C(C)(c2ccc(Cl)cc2)CC1(C)C` (centres undefined), for which the survival was 0% (active).

Take `Cc1ccc(C(c2sc3nc(-c4ccco4)nn3c2O)N2CCCCC2)cc1` (centres undefined): the survival was 93%.

Consider `COc1ccccc1C(=O)Nc1ccc2nc(N3CCC(C)CC3)cc(C)c2c1`, for which the survival is 3% (active).

In the case of `COc1ccc(/C=C/C(=O)Nc2sc3c(c2C(N)=O)CCCC3)cc1`, the survival is 58%.

For the molecule `Oc1ccccc1-c1nc(/C=C/c2ccccc2)nn1-c1ccccc1`, the survival was 7% (active).

Consider `COc1ccc(S(=O)(=O)CCc2nc3ccccc3n2CC(=O)O)cc1`, for which the survival was 113%.

Take `CCOC(=O)COc1ccc([N+](=O)[O-])cc1-c1ccnc2cc(-c3ccc(C)cc3)nn12`: the survival was 76%.

Take `CN(CCCN1C(=O)c2ccccc2C1=O)CCCN1C(=O)c2ccccc2C1=O`: the survival was 93%.

For `CCNS(=O)(=O)c1cccs1`, the survival was 96%.

`CSc1ncc2c(n1)-c1ccccc1N(Cc1ccc(Cl)cc1)S2(=O)=O`: the survival was 98%.

`O=S(=O)(NCCc1nnc2ccc(SCc3ccccc3Cl)nn12)c1ccccc1`: the survival was 68% (active).

Turning to `CCOC(=O)c1cc(-c2ccccc2)n(-c2cccc(C(=O)Nc3cccc(F)c3)c2)c1C`, the survival is 135%.

For the molecule `Cc1ccn2c(c1)nc(=O)c1cc(S(=O)(=O)N3CCC(C)CC3)c(Cl)cc12`, the survival was 87%.

`CCCN(CCC)C(=O)CSc1nc2ccccc2c(=O)n1Cc1ccco1`: the survival is 83%.

Regarding `COc1ccccc1CNC(=O)COCc1cc(-c2ccc3c(c2)OCO3)on1`, the survival is 25% (active).

In the case of `CCCCOC(=O)c1cccc(NC(=O)c2cc3ccccc3o2)c1`, the survival was 1% (active).

For the molecule `Cc1cc(NC2C3CC4CC(C3)CC2C4)n2ncnc2n1` (centres undefined), the survival was 105%.

For `Cc1ccc(Cn2c(CNC(=O)c3ccc(Cl)c([N+](=O)[O-])c3)nc3cccnc32)cc1`, the survival is 88%.

On to `COc1ccc(CCNC(=O)CN2C(=O)COc3ccc(C)cc32)cc1OC`, for which the survival is 45% (active).

As to `CC(C)OCCCn1c(=O)c2ccccc2n2c(-c3ccc(F)cc3)nnc12`, the survival is 98%.

Turning to `Cc1ccc2nc(N3CCN(c4cccc(C)c4C)CC3)c3nnnn3c2c1`, the survival is 81%.
